The source made the active and inactive calls.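 Rule for the calls: active = inhibition of plasma PAF acetylhydrolase at a set limit or more at 0.1 µM, with tenfold selectivity over all off-targets; inactive = inhibition below the limit or weaker selectivity.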

The assay is described as follows: competitive ABPP of pPAFAH versus proteome off-targets – biochemical, gel-based, FP-Rh fluorescence, mouse, HTS hit compounds, selectivity assay for pPAFAH inhibitor project, late-stage follow-up (AID 588773). The settings on record: MW 32 kDa protein, at 10 µM.

Regarding `CN(C)C(=O)Oc1noc2cc(Cl)ccc12`, the outcome was inactive.

On to `O=C(Oc1ccc([N+](=O)[O-])cc1)N1CCC(N2CCCCC2)CC1`, for which the outcome was inactive.

The record behind these values is PubChem BioAssay AID588773 (The Scripps Research Institute Molecular Screening Center, 2011).
